# Test results: PubChem BioAssay AID463173 (ICCB-Longwood Screening Facility, Harvard Medical School, 2010)
# Among all 52,000 compounds or so, about 4,300 (8.3%) were called active. This excerpt belongs to a sample that is enriched for actives. A number with no mark means an inactive call. No stated cut-off is given here; in the data, active means survival mostly below about 52% (no sharp cut-off); inactive means mostly above about 56%.
# System: DeltatarO mutant
# Assay: growth inhibition of S. aureus wild type versus tarO mutant, primary screen, teichoic acid synthesis inhibitors, RN4220, OD600 (AID 463173)
# Conditions: OD600, 18 h, stronger effect = lower value, screened at 18.75 µg/mL (by protocol)
row,SMILES,survival
1,CCn1c(C(=O)NCc2ccccc2Br)cc2oc3ccccc3c21,48%
2,Cc1cccc(C)c1OCCn1c(C2CC(=O)N(Cc3ccc(F)cc3)C2)nc2ccccc21 (configuration not stated),4% (active)
3,COc1ccc(C(=O)CSc2nc(C)cc(C)c2C(=O)Nc2ccccc2C)cc1,51%
4,CCCC(=O)C1=C(c2ccc(C)cc2)N(C(=O)CCC)n2cnnc2S1,130%
5,COc1ccccc1C(=O)n1nc(-c2cccnc2)nc1NCc1ccccc1,64%
6,O=C(Cc1cccc([N+](=O)[O-])c1)NCc1nc2cccnc2n1Cc1ccc(F)cc1,118%
7,CCCCn1cc(S(=O)(=O)c2ccccc2)c(=O)c2cc(F)c(N3CCC(C)CC3)cc21,68%
8,CC(NC(=O)c1ccc(F)cc1)c1nc2ccccc2[nH]1 (configuration not stated),83%
9,CCCCCOC(=O)CSc1ncnc2c1sc1nc(N3CCOCC3)c3c(c12)CCCC3,71%
10,O=C(Nc1nnc2n1CCS2)c1ccccc1C(F)(F)F,93%
11,CCN(c1cccc(C)c1)S(=O)(=O)c1cc2c(cc1C)n(C)c(=O)c(=O)n2C,85%
12,CCCNC(=O)Cn1ncc2c3ccccc3n(CCC)c2c1=O,128%
13,Cc1cc(N2CCC(C(=O)Nc3ccc(F)cc3F)CC2)n2nc(C)c(-c3ccc(Cl)cc3)c2n1,86%
14,CN(C)c1ccc(-c2nc(-c3cccs3)c(-c3cccs3)[nH]2)cc1,47% (active)
15,COc1ccc(OC)c(-c2noc(N3CCN(c4cc(C)ccc4C)CC3)n2)c1,87%
16,CC1CCCN(S(=O)(=O)c2ccc3c(c2)CCN3C(=O)CCC(=O)O)C1 (configuration not stated),96%
17,COc1ccc(CCNC(=O)c2cc3c(=O)n4cccc(C)c4nc3n2C)cc1,67%
18,COc1cccc(N2CC(NC(=O)c3cccs3)CC2=O)c1 (configuration not stated),74%
19,COc1ccc(NC2SC(=O)N(c3ccccc3)C2=O)cc1 (configuration not stated),105%
20,COC(=O)c1cc2oc(C)cc2n1Cc1ccc(Br)cc1F,75%
21,COc1ccc(NC(=O)c2c(NC(=O)Cc3ccccc3)sc3c2CCCC3)cc1,124%
22,Cc1ccc(NC(=O)C(Cc2ccccc2)n2cccc2)c(C)c1 (configuration not stated),67%
23,Cc1cc(NC(=O)CCn2c(=O)c3cccn3c3cccnc32)ccc1Br,102%

row,SMILES,survival
1,CCCOC(=O)C1=C(C)OC23OC(N)=C(C#N)C12C(=O)c1ccccc13 (configuration not stated),80%
2,Cn1cnc2c(=O)oc3ccc(S(=O)(=O)N4CCN(c5cccc(C(F)(F)F)c5)CC4)cc3c21,108%
3,Cc1ccc(NC(=O)/C(C#N)=C/c2ccccc2Cl)cc1C,34% (active)
4,Cn1c(-c2ccccc2)cnc1SCc1ccccc1,108%
5,CCC(C)NC(=O)CSc1nc(-c2ccc(F)cc2)cc(C(F)(F)F)n1 (configuration not stated),86%
6,Cc1ccc2oc(=O)n(Cc3ccccc3Cl)c2c1,-3% (active)
7,O=C(c1ccc(-c2cccc(C(F)(F)F)c2)o1)N1CCOCC1,84%
8,COc1ccc(NC(=O)CSc2nc(-c3cccs3)cc(C(F)(F)F)n2)c(OC)c1,57%
9,O=C1CC(c2ccccc2)Cc2[nH]c(=O)c(-c3nc(-c4ccc(Cl)cc4)cs3)cc21 (configuration not stated),72%
10,Cc1cc(OC(C)C(=O)N2CCC(c3nc4ccccc4o3)CC2)ccc1Cl (configuration not stated),57%
11,COc1ccc(-c2cc(-c3ccc(C)cc3)nc3c2COc2ccccc2-3)cc1,72%
12,COc1ccccc1CNc1ccc(-c2nc(-c3ccccn3)no2)cc1[N+](=O)[O-],43% (active)
13,COc1ccc(CCNC(=O)c2ccc3c(c2)nc2n3CCCCC2)cc1OC,75%
14,Cc1ccc2c(c1C)NC(C(=O)O)C1CC=CC21 (configuration not stated),85%
15,CCOc1ccc(CCNC(=O)C2COc3ccccc3C2)cc1OCC (configuration not stated),0% (active)
16,COc1cc(S(=O)(=O)N2CCN(C)CC2)c(C)cc1C,78%
17,COc1ccc(/C=C2\SC(=S)N(CCC(=O)NCCO)C2=O)cc1,104%
18,CC(C)Oc1ccc(CNC(=O)c2ccc(CS(=O)c3cccc(Cl)c3)o2)cc1 (configuration not stated),52% (active)
19,CCOC(=O)c1ccc(N2C(=O)c3n[nH]c(-c4ccco4)c3C2c2ccc(C(=O)OC)cc2)cc1 (configuration not stated),89%
20,OCCn1nnnc1-c1ccccc1,85%
21,COc1ccc(NC(=O)Cn2c(=O)n(-c3ccc(C)c(C)c3)c(=O)c3c4c(sc32)CCCCC4)cc1Cl,76%
22,COc1ccc(CC(=O)Nc2sc3c(c2C(=O)Nc2c(C)cccc2C)CCCCC3)cc1,47% (active)
23,CC1CCCCN1CCCNC(=O)c1cc(Sc2cccc(Cl)c2)nc2ccccc12 (configuration not stated),68%

row,SMILES,survival
1,Cc1ccc(NC(=O)Cn2cc3c(n2)CCCCC3)cc1,77%
2,O=C(CC1N=C2c3ccccc3N=C(SCC(=O)Nc3ccccc3F)N2C1=O)NCc1ccc2c(c1)OCO2 (configuration not stated),73%
3,Cc1cc(-n2c(C)nc3ccccc3c2=O)ccc1NC(=O)c1ccc(C)c([N+](=O)[O-])c1,37% (active)
4,CCc1ccc(C2c3c(-c4ccccc4O)n[nH]c3C(=O)N2Cc2ccncc2)cc1 (configuration not stated),22% (active)
5,CCOc1ccc(CC(=O)NCc2ccc3c(c2)CCN3C(=O)c2ccccc2)cc1OCC,72%
6,COc1cccc(-n2c(=O)c3sc4ccccc4c3n(CC(=O)Nc3ccc(F)cc3F)c2=O)c1,64%
7,COC(=O)c1c(NC(=O)CCCOc2ccccc2C)sc2c1CCC2,4% (active)
8,O=C(CN1C(=O)c2cccc3cccc1c23)N1CCCC1,85%
9,COc1ccc(N2CC(C(=O)NCc3nnnn3-c3ccc(C)c(C)c3)CC2=O)cc1 (configuration not stated),69%
10,Cc1cc(=O)n2nc(N3CCC(C(=O)NCc4ccccc4Cl)CC3)sc2n1,87%
11,CCOC(=O)c1c(S(=O)(=O)NCC(=O)Nc2ccc(C)c(N(C)C)c2)c(C)n(C)c1C,79%
12,CC1(C)CC(N=Cc2c(O)[nH]c(=O)[nH]c2=O)CC(C)(C)N1,85%
13,Cc1cc(NC(=O)c2ccc(-c3ccc(Cl)cc3)o2)cc(-c2nc3ncccc3o2)c1O,88%
14,CCS(=O)(=O)N1CCc2cc(C(=O)Nc3cccc(NC(C)=O)c3)ccc21,42% (active)
15,Cc1ccc(NS(=O)(=O)c2ccc3c(c2)NC(=O)CCS3)c(Br)c1,-1% (active)
16,COc1ccc(-c2nc(C(=O)Nc3cccc(C(C)=O)c3)nn2-c2ccc(Cl)cc2)cc1,99%
17,COc1ccc(CCNC(=O)C2CCN(c3nc4ccccc4nc3C(F)(F)F)CC2)cc1OC,92%
18,CCOc1ccccc1NC(=O)CC(c1ccc(F)cc1)N1Cc2ccccc2C1=O (configuration not stated),99%
19,Cc1ccc(C)c(N/C=C(\C#N)c2nc3ccccc3o2)c1,95%
20,CC(NC(=O)C1CCN(c2nc3ccccc3nc2C(F)(F)F)CC1)c1ccccc1 (configuration not stated),37% (active)
21,O=C(CNS(=O)(=O)c1cccs1)N1CCN(c2cccc(C(F)(F)F)c2)CC1,83%
